{"source": "PubChem BioAssay AID1159580", "about": "(chemical genetic matrix, 2015)", "assay": "chemical genetic growth profiling, strain panel (AID 1159580);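 also: tested at 20 µM; growth read once vehicle control cultures reached saturation at 30 °C; 1 = growth at the plate median or of vehicle wells; lower values mean less growth of the strain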", "conditions": "S. cerevisiae deletion strains, growth OD", "note": "The whole screen tested about 5,500 compounds, of which about 2,000 (36%) were called active. Roughly 18% stayed inconclusive and do not appear here. Some of the results follow. Values without a mark were called inactive. Rule as the data show it: active = normalized growth mostly below about 0.91 (no sharp cut-off); inconclusive = no clear call, values can overlap the other calls; inactive = mostly above about 0.92."}
{"smiles": "Oc1ccc2c3c1O[C@H]1c4[nH]c5ccccc5c4C[C@@]4(O)C(C2)N(CC2CC2)CCC314", "note": "(stereo not given in full)", "values": [{"measurement": "normalized growth", "setting": "locus YAL013W, strain DEP1, stronger effect = lower value", "value": 0.989}, {"measurement": "normalized growth", "setting": "locus YAL040C, strain CLN3, stronger effect = lower value", "value": 1}, {"measurement": "normalized growth", "setting": "locus YCL061C, strain MRC1 (second series), stronger effect = lower value", "value": 1.01}, {"measurement": "normalized growth", "setting": "locus YDR363W, strain ESC2, stronger effect = lower value", "value": 1.02}, {"measurement": "normalized growth", "setting": "locus YER002W, strain NOP16, stronger effect = lower value", "value": 1.02}, {"measurement": "normalized growth", "setting": "locus YGR078C, strain PAC10, stronger effect = lower value", "value": 1.02}, {"measurement": "normalized growth", "setting": "locus YMR263W, strain SAP30, stronger effect = lower value", "value": 1.01}, {"measurement": "normalized growth", "setting": "locus YMR307W, strain GAS1, stronger effect = lower value", "value": 0.993}, {"measurement": "normalized growth", "setting": "locus YNL175C, strain NOP13, stronger effect = lower value", "value": 1.02}, {"measurement": "normalized growth", "setting": "locus YNL197C, strain WHI3, stronger effect = lower value", "value": 1}, {"measurement": "normalized growth", "setting": "locus YNL224C, strain SQS1, stronger effect = lower value", "value": 1.01}, {"measurement": "normalized growth", "setting": "locus YNL322C, strain KRE1, stronger effect = lower value", "value": 0.999}, {"measurement": "normalized growth", "setting": "locus YOR083W, strain WHI5 (second series), stronger effect = lower value", "value": 1.01}, {"measurement": "normalized growth", "setting": "locus YPL055C, strain LGE1, stronger effect = lower value", "value": 0.987}]}
{"smiles": "Fc1ccc(NC(=S)N2CCCN(Cc3ccc(Cl)cc3Cl)CC2)cc1", "values": [{"measurement": "normalized growth", "setting": "locus YAR019C, strain CDC15, stronger effect = lower value", "value": 0.989}, {"measurement": "normalized growth", "setting": "locus YBL105C, strain PKC1, stronger effect = lower value", "value": 0.984}, {"measurement": "normalized growth", "setting": "locus YBR135W, strain CKS1, stronger effect = lower value", "value": 0.992}, {"measurement": "normalized growth", "setting": "locus YBR136W, strain MEC1, stronger effect = lower value", "value": 0.985}, {"measurement": "normalized growth", "setting": "locus YBR160W, strain CDC28, stronger effect = lower value", "value": 0.982}, {"measurement": "normalized growth", "setting": "locus YDL017W, strain CDC7, stronger effect = lower value", "value": 0.982}, {"measurement": "normalized growth", "setting": "locus YDL028C, strain MPS1, stronger effect = lower value", "value": 0.99}, {"measurement": "normalized growth", "setting": "locus YDL101C, strain DUN1, stronger effect = lower value", "value": 0.985}, {"measurement": "normalized growth", "setting": "locus YDL108W, strain KIN28, stronger effect = lower value", "value": 0.992}, {"measurement": "normalized growth", "setting": "locus YDL132W, strain cdc53, stronger effect = lower value", "value": 0.989}, {"measurement": "normalized growth", "setting": "locus YDL214C, strain PRR2, stronger effect = lower value", "value": 0.987}, {"measurement": "normalized growth", "setting": "locus YDR052C, strain DBF4, stronger effect = lower value", "value": 0.986}, {"measurement": "normalized growth", "setting": "locus YDR054C, strain cdc34, stronger effect = lower value", "value": 0.982}, {"measurement": "normalized growth", "setting": "locus YDR226W, strain ADK1, stronger effect = lower value", "value": 0.973}, {"measurement": "normalized growth", "setting": "locus YDR477W, strain SNF1, stronger effect = lower value", "value": 1}, {"measurement": "normalized growth", "setting": "locus YER123W, strain YCK3, stronger effect = lower value", "value": 1.02}, {"measurement": "normalized growth", "setting": "locus YER133W, strain GLC7, stronger effect = lower value", "value": 1}, {"measurement": "normalized growth", "setting": "locus YFL009W, strain cdc4, stronger effect = lower value", "value": 0.992}, {"measurement": "normalized growth", "setting": "locus YFL029C, strain CAK1, stronger effect = lower value", "value": 0.979}, {"measurement": "normalized growth", "setting": "locus YFR003C, strain YPI1, stronger effect = lower value", "value": 0.984}, {"measurement": "normalized growth", "setting": "locus YFR019W, strain FAB1, stronger effect = lower value", "value": 0.998}, {"measurement": "normalized growth", "setting": "locus YFR028C, strain CDC14, stronger effect = lower value", "value": 0.997}, {"measurement": "normalized growth", "setting": "locus YGR040W, strain KSS1, stronger effect = lower value", "value": 1.01}, {"measurement": "normalized growth", "setting": "locus YGR052W, strain FMP48, stronger effect = lower value", "value": 1.09}, {"measurement": "normalized growth", "setting": "locus YGR092W, strain DBF2, stronger effect = lower value", "value": 1.01}, {"measurement": "normalized growth", "setting": "locus YHR030C, strain SLT2, stronger effect = lower value", "value": 0.903}, {"measurement": "normalized growth", "setting": "locus YHR079C, strain IRE1, stronger effect = lower value", "value": 0.964}, {"measurement": "normalized growth", "setting": "locus YHR082C, strain KSP1, stronger effect = lower value", "value": 1.15}, {"measurement": "normalized growth", "setting": "locus YHR205W, strain SCH9, stronger effect = lower value", "value": 0.989}, {"measurement": "normalized growth", "setting": "locus YIL147C, strain SLN1, stronger effect = lower value", "value": 0.977}, {"measurement": "normalized growth", "setting": "locus YJL095W, strain BCK1, stronger effect = lower value", "value": 1.02}, {"measurement": "normalized growth", "setting": "locus YJL128C, strain PBS2, stronger effect = lower value", "value": 0.959}, {"measurement": "normalized growth", "setting": "locus YJL157C, strain FAR1, stronger effect = lower value", "value": 1.01}, {"measurement": "normalized growth", "setting": "locus YJR016C, strain ILV3, stronger effect = lower value", "value": 0.992}, {"measurement": "normalized growth", "setting": "locus YJR066W, strain TOR1 (second series), stronger effect = lower value", "value": 0.966}, {"measurement": "normalized growth", "setting": "locus YJR066W, strain TOR1, stronger effect = lower value", "value": 1.11}, {"measurement": "normalized growth", "setting": "locus YKL048C, strain ELM1, stronger effect = lower value", "value": 0.981}, {"measurement": "normalized growth", "setting": "locus YKL067W, strain YNK1, stronger effect = lower value", "value": 0.989}, {"measurement": "normalized growth", "setting": "locus YKL101W, strain HSL1, stronger effect = lower value", "value": 0.987}, {"measurement": "normalized growth", "setting": "locus YKL193C, strain SDS22, stronger effect = lower value", "value": 0.994}, {"measurement": "normalized growth", "setting": "locus YKL203C, strain TOR2, stronger effect = lower value", "value": 1.05}, {"measurement": "normalized growth", "setting": "locus YLR113W, strain HOG1, stronger effect = lower value", "value": "0.821 (active)"}, {"measurement": "normalized growth", "setting": "locus YLR133W, strain CKI1, stronger effect = lower value", "value": 1.01}, {"measurement": "normalized growth", "setting": "locus YLR403W, strain SFP1, stronger effect = lower value", "value": 1.01}, {"measurement": "normalized growth", "setting": "locus YML070W, strain DAK1, stronger effect = lower value", "value": 1}, {"measurement": "normalized growth", "setting": "locus YMR001C, strain CDC5, stronger effect = lower value", "value": 0.992}, {"measurement": "normalized growth", "setting": "locus YMR205C, strain PFK2 (second series), stronger effect = lower value", "value": 0.994}, {"measurement": "normalized growth", "setting": "locus YMR277W, strain FCP1, stronger effect = lower value", "value": 0.992}, {"measurement": "normalized growth", "setting": "locus YNL006W, strain LST8, stronger effect = lower value", "value": 0.987}, {"measurement": "normalized growth", "setting": "locus YNL020C, strain ARK1, stronger effect = lower value", "value": 1}, {"measurement": "normalized growth", "setting": "locus YNL161W, strain CBK1, stronger effect = lower value", "value": 0.98}, {"measurement": "normalized growth", "setting": "locus YNL183C, strain NPR1, stronger effect = lower value", "value": 1.09}, {"measurement": "normalized growth", "setting": "locus YNL207W, strain RIO2, stronger effect = lower value", "value": 0.984}, {"measurement": "normalized growth", "setting": "locus YNL222W, strain SSU72, stronger effect = lower value", "value": 0.992}, {"measurement": "normalized growth", "setting": "locus YNL307C, strain MCK1 (second series), stronger effect = lower value", "value": 1}, {"measurement": "normalized growth", "setting": "locus YOL078W, strain AVO1, stronger effect = lower value", "value": 0.996}, {"measurement": "normalized growth", "setting": "locus YOL136C, strain PFK27, stronger effect = lower value", "value": 1.01}, {"measurement": "normalized growth", "setting": "locus YOR061W, strain CKA2, stronger effect = lower value", "value": 1.01}, {"measurement": "normalized growth", "setting": "locus YOR119C, strain RIO1, stronger effect = lower value", "value": 1.08}, {"measurement": "normalized growth", "setting": "locus YOR231W, strain MKK1, stronger effect = lower value", "value": 0.985}, {"measurement": "normalized growth", "setting": "locus YOR329C, strain SCD5, stronger effect = lower value", "value": 0.986}, {"measurement": "normalized growth", "setting": "locus YPL031C, strain PHO85, stronger effect = lower value", "value": 1.02}, {"measurement": "normalized growth", "setting": "locus YPL153C, strain RAD53, stronger effect = lower value", "value": 1.02}, {"measurement": "normalized growth", "setting": "locus YPL204W, strain HRR25, stronger effect = lower value", "value": 0.982}, {"measurement": "normalized growth", "setting": "locus YPL209C, strain IPL1, stronger effect = lower value", "value": 0.983}, {"measurement": "normalized growth", "setting": "locus YPL256C, strain CLN2, stronger effect = lower value", "value": 0.888}, {"measurement": "normalized growth", "setting": "locus YPR025C, strain CCL1, stronger effect = lower value", "value": 0.987}, {"measurement": "normalized growth", "setting": "locus YPR106W, strain ISR1, stronger effect = lower value", "value": 0.99}, {"measurement": "normalized growth", "setting": "locus YPR111W, strain DBF20, stronger effect = lower value", "value": 0.975}, {"measurement": "normalized growth", "setting": "strain NNK1, stronger effect = lower value", "value": 0.983}, {"measurement": "normalized growth", "setting": "strain TSCII, stronger effect = lower value", "value": 0.984}]}
